Assay outcomes as filed in PubChem.
L3MBTL1 inh: inhibitors of human L3MBTL1 | Q9Y468 | AlphaScreen L3MBTL1–H3K9me1 peptide binding | Potency, µM (doses to about 57.1 µM), most hits filed as inhibitors | hit rate 0.66% among 230,000 | AID 485360; further: nearly all actives have a fitted effect of over 60% in size
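AlphaScreen assay: L3MBTL1 (50 nM final) was preincubated 30 min at room temperature with biotinylated H3(1-15)K9me1 peptide (75 nM final), then 30 min with library compounds; streptavidin donor and nickel chelate acceptor beads (10 ug/mL final) added, 30 min dark.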
G9a block: inhibitors of human histone lysine methyltransferase G9a | G9a H3K9 monomethylation, AlphaScreen, 2 h | Potency, µM (top dose mostly 102 µM), actives largely listed as inhibitors | hit rate 8.8% among 350,000 | AID 504332; further: nearly all actives have a fitted effect of over 75% in size
Target sequence (Q96KQ7 913-1193 limits assumed): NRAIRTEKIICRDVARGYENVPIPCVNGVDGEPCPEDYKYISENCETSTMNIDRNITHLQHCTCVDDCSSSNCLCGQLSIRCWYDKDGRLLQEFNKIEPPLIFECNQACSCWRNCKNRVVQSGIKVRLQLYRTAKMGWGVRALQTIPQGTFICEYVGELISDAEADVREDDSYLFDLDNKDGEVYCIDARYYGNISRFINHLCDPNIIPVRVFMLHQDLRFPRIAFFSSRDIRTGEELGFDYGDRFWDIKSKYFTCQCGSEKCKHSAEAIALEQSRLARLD
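Readings reflect AlphaScreen signal from monomethyl-H3K9 antibody detection. HMT at 20 nM; substrate b-H3K9 500 nM; cofactor SAM 20 uM; 2 h RT reaction; compounds tested as titrations in qHTS with 15 min preincubation.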
JMJD2A Tudor inh: JMJD2A Tudor domain (human) inhibition; O75164; AlphaScreen JMJD2A-Tudor / H3K4me3 peptide binding; Potency, µM (doses to about 114 µM), actives largely listed as inhibitors; AID 504339; hit rate 4.4% among 390,000; further: nearly all actives have a fitted effect of over 50% in size
Sfp PPTase inh: blocks B. subtilis Sfp PPTase activity; Biochemical Sfp PPTase activity, qHTS; Q9F4F7; Potency, µM, most hits filed as inhibitors; hit rate 3.5% among 310,000;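 further: the enzyme is Sfp with the accession as filed and its product quenches rhodamine fluorescence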
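Sfp 15 nM + cpd, 15 min RT; start w/ rhodamine-CoA 5 uM, BHQ-2-YbbR 12.5 uM (final); 50 mM Hepes pH 7.6, 10 mM MgCl2, 0.01% NP-40, 0.01% BSA; read 525/598 nm at 0 and 30 min.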
HP1b chromo inh: blocks HP1-beta chromodomain binding to methylated histone tails; Potency, µM (doses to about 114 µM), usual class: inhibitors; AlphaScreen HP1-beta / biotin-H3K9me3 peptide binding; AID 540317; hit rate 0.56% among 390,000; P83916; further: nearly all actives have a fitted effect of over 70% in size
Target sequence (P83916 whole entry, looked up): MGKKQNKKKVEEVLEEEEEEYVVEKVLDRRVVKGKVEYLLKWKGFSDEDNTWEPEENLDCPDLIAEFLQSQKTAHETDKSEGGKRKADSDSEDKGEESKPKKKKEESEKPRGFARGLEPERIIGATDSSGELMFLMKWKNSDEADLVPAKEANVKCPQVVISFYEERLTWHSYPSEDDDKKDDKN
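Compound inhibition of the preformed complex between 50 nM HP1-beta and 50 nM biotinylated H3K9me3 peptide was read by AlphaScreen. Buffer was PBS pH 7.4 with 0.01% Tween-20. Incubations ran 30 min at room temperature, with 10 ug/mL donor/acceptor beads.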
BAZ2B inh: BAZ2B (human) inhibition | AlphaScreen BAZ2B-H3K14Ac peptide displacement | hit rate 4.4% among 360,000 | Q9UIF8 | Potency, µM (top dose mostly 114 µM), usual class: inhibitors | AID 504333; further: nearly all actives have a fitted effect of over 60% in size
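BAZ2B 50 nM plus b-H3(5-23)K14Ac 50 nM, PBS pH 7.4/0.01% Tween-20, 30 min RT; compound added (max 110 uM), 30 min RT; streptavidin donor/Ni-chelate acceptor beads 10 ug/mL final, 20 min dark; AlphaScreen read.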
Hits are given with their value; i = inactive; ? = inconclusive; nt = not tested or not shown; [ ] = another dose, or the depositor's remark. An excerpt weighted towards active compounds, which were near 12% of everything screened. The call rests on the fitted dose curve; in most records, active means well fitted curve in the direction sought with a large enough effect; inconclusive means small, poorly fitted or top-dose-only effect, or another doubt; inactive means no such curve, though single readings can be large; an effect the other way counts as inactive or inconclusive.

SMILES | L3MBTL1 inh | G9a block | JMJD2A Tudor inh | Sfp PPTase inh | HP1b chromo inh | BAZ2B inh
CCC(C(=O)Nc1nccs1)(C(F)(F)F)C(F)(F)F | nt | ? | i | i | i | 56.2µM
Cc1cccc(Nc2nc(-c3c(C)nc4ccccn34)cs2)c1 | i | ? | i | 50µM | i | i
O=C(OCC(=O)c1cccs1)c1ccccc1 | i | ? | i | i | i | i
O=[N+]([O-])c1ccccc1-c1ccc(/C=N/n2cnnc2)o1 | i | i | i | i | i | i
Cc1ccc2nc(N(CCN(C)C)C(=O)c3ccc4c(c3)OCCO4)sc2c1 | nt | 45µM | ? | i | i | ?
FC(F)(F)c1n[nH]c(=S)n1/N=C/c1ccco1 | i | 3.55µM | ? | i | i | i
Cc1ccc(S(=O)(=O)n2nc(-c3ccc(Cl)cc3)nc2NCc2ccc(F)cc2)cc1 | nt | i | i | nt | i | i
CCCC(c1nnnn1C(C)(C)C)N1CCN(Cc2ccccc2OC)CC1 (configuration not stated) | ? | i[12.7 µM] | i | 56µM | i | ?
Cn1c(SCC(=O)O)nnc1-c1cccc(NC(=O)c2cccc3ccccc23)c1 | i | 31.6µM | i[11.4 µM] | i | i | i
CCC1CN(C(=O)N2CCC(C(=O)O)CC2)c2cc(C)ccc2O1 (configuration not stated) | nt | i | i | nt | i | i
Cc1cc(C(=O)COc2cccc3cccnc23)c(C)n1C | 11.2µM | 2.82µM | i | i | i | 11.2µM
O=C(Oc1ccccc1)N1CCC2(CCCN(c3ccccn3)C2)CC1 | nt | i[12.7 µM] | nt | i | nt | nt
O=C(N/N=C/c1ccc(Br)s1)c1cccnc1 | i | i | i | i | i | i
C/C(CCCO)=N/Nc1ccc([N+](=O)[O-])cc1[N+](=O)[O-] | i | i | i | i | i | ?
O=C(O)CC1S/C(=N/N=C/c2ccc(-c3ccccc3[N+](=O)[O-])o2)NC1=O (configuration not stated) | nt | i[2.33 µM] | ? | 22.4µM | i | 50.1µM
COc1ccc(N(CC(=O)N2CCCCC2)S(=O)(=O)c2ccc(OC)c(OC)c2)cc1 | nt | i | i | nt | i | i
Cc1cc(NCCCn2ccnc2)n2nc(-c3ccc(F)cc3)cc2n1 | i | i[12.7 µM] | i | i | i | ?
COc1cc(NC(=O)CCc2nc3cccnc3n2Cc2cccs2)cc(OC)c1OC | nt | i | i | nt | i | ?
CCOC(=O)c1c(N2C(=O)C=CC2=O)sc(C)c1C | i | ? | 20µM | 2.5µM | ? | ?
COc1ccc(-c2n[nH]c(=S)n2-c2ccc(C)cc2)cc1OC | i | 4µM | 6.3µM | ? | i | i
CCc1ccc2[nH]c(=O)c(CN(CCCN3CCOCC3)C(=O)Nc3ccc(F)cc3)cc2c1 | nt | i[2.33 µM] | i | i | i | i
Cc1ccccc1OCC(=O)N/N=C/c1ccncc1 | i | ? | i | i | i | i
O=C(NCc1ccccc1F)c1ccc(CN2CC(=O)N3CCCCC3C2=O)cc1 (configuration not stated) | nt | i | i | nt | i | i
Nc1nonc1C(=O)NCCN=Cc1cc(Cc2ccccc2)cc(Br)c1O | i | i | ? | i | i | i
COc1ccc(NC(=O)CN(C)CC(=O)Nc2cccc(C(C)=O)c2)cc1 | nt | 4.47µM | 10µM | ? | ? | 35.5µM
SMILES | L3MBTL1 inh | G9a block | JMJD2A Tudor inh | Sfp PPTase inh | HP1b chromo inh | BAZ2B inh
CC1=CC(=Nc2c(C)n(C)n(-c3ccccc3)c2=O)C=CC1=O | i | 10µM | nt | 8.9µM | nt | 45µM
CN(C)CCCN(C(=O)c1ccc(S(=O)(=O)N2CCc3ccccc32)cc1)c1nc2c(Cl)cccc2s1 | nt | 39.8µM | ? | ? | i | ?
CN1CCN(C2=Cc3ccccc3Sc3cc(F)c(F)cc32)CC1 | i | ? | ? | 79.4µM | ? | 44.7µM
COc1cc(C2C=C(Nc3ccccc3)C(=O)N2c2ccccc2)ccc1O (configuration not stated) | i | 50.1µM | ? | ? | i | ?
COc1cc(OC)c(OC)cc1CNc1sc2c(c1C(=O)Nc1ccccc1OC)CCC2 | nt | 13µM | ? | nt | i | i
COC(=O)c1ccc2c(=O)n(Cc3ccc(C(=O)NCCCN4CCOCC4)cc3)c(=S)[nH]c2c1 | nt | ? | i | i | i | i
CCOC(=O)c1c(C)oc2nc(C)nc(NCc3cccc(Cl)c3)c12 | nt | i | i | nt | i | i
Cc1[nH]c(=S)c(C#N)c(-c2ccccc2)c1C(=O)Nc1ccccc1 | i | ? | 79µM | 28µM | i | i
O=C(CN1CCN(c2ccc(F)cc2)CC1)NCc1ccc(F)cc1 | nt | i | i | i | i | i
COc1ccc(C)cc1Nc1n[n+](-c2ccccc2)c(-c2ccc(NC(C)=O)cc2)s1 | i | 31.6µM | i | ? | i | ?
CC(=O)c1cccc(CN2CCc3ccc(NC(=O)C4CCCO4)cc3C2)c1 (configuration not stated) | nt | i | i | i | i | i
CCc1ccc2oc(-c3cccc(NC(=O)COc4ccccc4Cl)c3)nc2c1 | nt | i | i | nt | i | i
CC(=O)N1CCN(c2ccc(NC(=O)c3ccc(Cl)cc3)cc2)CC1 | i | i | i | i | i | i
